HSF1 inh: HSF1 inhibition; activity change, negative = inhibition, % at 7.5 µM (by protocol); 300,000 tested, 0.77% active; AID 2098; NIH3T3-HGL HSE-luciferase, MG132-induced, luminescence 8 h; active compounds read low;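 active = more than half of replicate wells show activity change below -50%, luminescence cut by over half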;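 note: luciferase reports HSF-1 transcriptional activity via heat shock element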
HSF1 activator: increases HSF-1 driven luciferase reporter signal. NIH3T3-HGL HSF-1 luciferase reporter, MG132, 8 h; 100% = twice DMSO control signal. activation, % at 9 µM. 300,000 tested, 1.7% active. AID 504408;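 active = mean replicate activation of at least 50% with a set share of replicates each reaching 50%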
HSP90 refold inh: inhibitors of HSP90 luciferase refolding in rabbit reticulocyte lysate | luciferase refolding luminescence, 3 h | 290,000 tested, 0.91% active | inhibition, % at 5.6 µM;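 active = inhibition above the screen-wide mean plus 3 SD, computed separately per campaign, cut at about 16% in these data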;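 note: inhibitors lower the luminescence because luciferase stays unfolded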
TWEAK Fn14 block: inhibitors of TWEAK-Fn14 interaction signaling; TWEAK-stimulated Fn14 reporter cells, luciferase luminescence, 8 h; inhibition, % at 10 µM; 360,000 tested, 2% active; AID 1159606; in the data active = inhibition above about 50%
TROY signal inh: inhibitors of TROY-dependent NF-kB signaling; Q293 LMP1-TROYcd NF-kB luciferase reporter, 4 h; inhibition, % at 10 µM; 360,000 tested, 0.98% active;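 active = compounds whose plate-normalised and pattern-corrected inhibition of the luciferase reporter signal at the single screening dose is 50% or more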
LMP1 NFkB inh: Epstein-Barr LMP1 NF-kappaB reporter inhibition. LMP1-induced NF-kappaB luciferase reporter cells, luminescence. inhibition, % at 12.5 µM. 350,000 tested, 0.69% active. AID 504558; in the data active = inhibition above about 41%
HSP90 inh confirm: confirmation of HSP90 inhibitors; shares compounds with HSP90 refold inh; rabbit reticulocyte lysate, luciferase refolding luminescence, 3 h; inhibition, % at 5.9 µM; 2,300 tested, 64% active; in the data active = inhibition above about 18%
luciferase ctr: firefly luciferase inhibition, HSP90 counter-screen | shares compounds with HSP90 refold inh | purified native firefly luciferase, luminescence | inhibition, % at 5.9 µM | 2,300 tested, 48% active;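 active = inhibition above the mean inhibition of all tested sample wells plus 3 SD, cut at about 10% in these data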
Target sequence (P08659 whole entry, looked up): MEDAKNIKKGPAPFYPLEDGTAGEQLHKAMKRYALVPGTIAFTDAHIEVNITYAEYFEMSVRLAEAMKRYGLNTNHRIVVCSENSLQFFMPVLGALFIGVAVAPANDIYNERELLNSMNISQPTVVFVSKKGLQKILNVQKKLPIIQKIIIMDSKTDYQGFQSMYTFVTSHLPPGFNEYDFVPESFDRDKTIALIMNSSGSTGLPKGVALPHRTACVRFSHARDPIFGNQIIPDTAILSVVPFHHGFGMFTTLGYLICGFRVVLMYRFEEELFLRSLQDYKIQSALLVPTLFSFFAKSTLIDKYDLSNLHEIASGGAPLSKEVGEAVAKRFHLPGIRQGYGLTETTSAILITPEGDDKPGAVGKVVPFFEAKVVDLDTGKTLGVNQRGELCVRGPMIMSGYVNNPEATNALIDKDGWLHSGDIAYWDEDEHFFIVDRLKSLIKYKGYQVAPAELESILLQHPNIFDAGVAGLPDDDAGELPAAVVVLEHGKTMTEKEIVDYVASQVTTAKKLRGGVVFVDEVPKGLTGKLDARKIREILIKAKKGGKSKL
Large screens that a line does not name were inactive (follow-up assays come after a bar, where shown). Compounds with a hit are over-represented: about 4.7% of the library has one in this group of screens.

CCOC(=O)[C@]12CCCC=C1N(Cc1cccc3ccccc13)C(=O)[C@H](CC(=O)NCc1ccc(OC)c(OC)c1)C2	none (no result: HSF1 inh, HSF1 activator, HSP90 refold inh, LMP1 NFkB inh)
Cc1cc(OCC(=O)OCC(=O)N(Cc2ccccc2)C(C)(C)C)ccc1Cl	none (no result: HSF1 inh, HSF1 activator, HSP90 refold inh)
C[C@@H]1CCCCO[C@H](CN(C)C(=O)Cc2ccccc2)[C@H](C)CN([C@@H](C)CO)C(=O)c2cc(NC(=O)Nc3ccc(F)cc3)ccc2O1	none (no result: HSF1 inh, HSF1 activator, HSP90 refold inh)
Cc1cc(C(=O)CSc2nnc(N)s2)c(C)n1Cc1ccco1	none
Cc1cccc(C(=O)N2CCCC(Nc3ccc(C)c(C)c3)C2)n1 (stereo not given)	none
C[C@@H]1CN([C@H](C)CO)C(=O)CCCn2cc(nn2)CO[C@H]1CN(C)S(=O)(=O)c1cccc(F)c1	none (no result: HSF1 inh, HSF1 activator, HSP90 refold inh)
Cc1ccc(C(=O)Nc2ccc3c(c2)CCC3)cc1	HSP90 refold inh 25.4, TWEAK Fn14 block 71.3 | HSP90 inh confirm 70.9 | luciferase ctr 67.3
CCc1ccn2cc(-c3ccc4c(c3)OCO4)nc2c1	HSP90 refold inh 73.3, TROY signal inh 65.6, LMP1 NFkB inh 72.1 | HSP90 inh confirm 85.6 | luciferase ctr 84.7
CC1CCN(c2ccc(-c3cccc(NC(=O)C(F)(F)F)c3)nn2)CC1	HSF1 inh -81.8, HSP90 refold inh 18.7, TWEAK Fn14 block 100.9, TROY signal inh 83.0, LMP1 NFkB inh 80.1 | HSP90 inh confirm 56.4 | luciferase ctr inactive
COc1cccc(C(=Cc2ccc([N+](=O)[O-])cc2)C(=O)O)c1	none (no result: HSF1 inh, HSF1 activator, HSP90 refold inh)
O=C(c1cc(F)c(F)cc1Cl)N1CCN(CCc2ccccc2)CC1	HSP90 refold inh 38 | HSP90 inh confirm inactive | luciferase ctr inactive
O=C(NNC(=O)c1ccc(Cl)cc1Cl)c1ccc2ccccc2c1	none (no result: HSF1 inh, HSF1 activator, HSP90 refold inh)
CC(C)c1ccc(NCCC(=O)c2cccs2)cc1	HSP90 refold inh 28.8 | HSP90 inh confirm 34.8 | luciferase ctr inactive
Cn1c(=O)[nH]c(=O)c2c1nc(N1CCCCC1)n2C/C=N/Nc1ccc(C(=O)O)cc1	HSP90 refold inh 41 | HSP90 inh confirm 29 | luciferase ctr 36
CCCCCCCCN1C(=O)[C@H](CC(=O)NCc2ccc(OC)c(OC)c2)C[C@@]2(C(=O)OC)CCCCC=C12	none (no result: HSF1 inh, HSF1 activator, HSP90 refold inh, LMP1 NFkB inh)
O[C@@H]1CN(CC2CCCCC2)[C@@H](c2ccc(Cl)cc2)C[C@H]1n1cc(-c2ccc(F)cc2)nn1	none (no result: HSF1 inh, HSF1 activator, HSP90 refold inh)
Cc1ccc(-c2nc(N)sc2-c2ccc(C)cc2)cc1	none
NNC(=S)Nc1ccccc1Cl	HSF1 inh -53, HSP90 refold inh 45 | HSP90 inh confirm 27 | luciferase ctr inactive
Cc1cccc(/C=N/Nc2ccc3ccccc3n2)c1	HSP90 refold inh 66, TWEAK Fn14 block 93, TROY signal inh 84, LMP1 NFkB inh 74 | HSP90 inh confirm 85 | luciferase ctr 84
Nc1nc2ccccc2n1C(=O)c1ccccc1	HSP90 refold inh 26.6, TWEAK Fn14 block 77.9, LMP1 NFkB inh inconclusive | HSP90 inh confirm 58.5 | luciferase ctr 41.8
O=C(NC(=S)Nc1ccc(-c2ccc(CO)o2)cc1)c1cccs1	HSP90 refold inh 24 | HSP90 inh confirm inactive | luciferase ctr inactive
Cc1c(C)c2ccc(OCc3ccc(C(=O)O)o3)c(C)c2oc1=O	HSP90 refold inh 75 | HSP90 inh confirm 87 | luciferase ctr 45
O=C1NC(=O)N2CCSC2(Cc2ccccc2)N1 (stereo not given)	none (no result: HSF1 inh, HSF1 activator, HSP90 refold inh)
NNC(=O)CSc1cccc2cccnc12	none
COC(=O)c1ccc(N2C(c3ccsc3)=Cc3cc4c(cc3C2CC(=O)c2ccco2)OCO4)cc1 (stereo not given)	none (no result: HSF1 inh, HSF1 activator, HSP90 refold inh, LMP1 NFkB inh)
Fc1ccccc1Nc1nc2ccccc2o1	HSP90 refold inh 23.6 | HSP90 inh confirm 41.0 | luciferase ctr 28.4
CC(C)c1ccc(S(=O)(=O)N2CCC(C(=O)N3CCN(c4cccc(Cl)c4)CC3)CC2)cc1	none (no result: HSF1 inh, HSF1 activator, HSP90 refold inh)
O=C(OCc1ccc(Br)cc1)c1cccnc1	HSP90 refold inh 41 | HSP90 inh confirm inactive | luciferase ctr inactive
CC(C)(C)C(=O)Nc1ccc(-c2cn3ccsc3n2)cc1	HSP90 refold inh 29, TWEAK Fn14 block 74 | HSP90 inh confirm 49 | luciferase ctr 33
c1ccc2sc(-n3cc(C4CCCCC4)nn3)nc2c1	none (no result: HSF1 inh, HSF1 activator, HSP90 refold inh, LMP1 NFkB inh)
O=[N+]([O-])c1c(NCCCO)cc(SCc2ccco2)c2nonc12	none
O=C(C[C@@H]1C/C=C\C[C@H](Cc2ccc(F)cc2)C(=O)OCCNC1=O)N[C@H](CO)Cc1ccccc1	none (no result: HSF1 inh, HSF1 activator, HSP90 refold inh)
C/C(=N\Nc1ccc(Cl)c(C(=O)O)c1)c1ccc(N2CCOCC2)cc1	HSP90 refold inh 17.6 | HSP90 inh confirm inactive | luciferase ctr inactive
CSc1ccc(/C=N/Nc2cccc(C(=O)O)c2)cc1	HSP90 refold inh 25, LMP1 NFkB inh 56 (no result: HSF1 inh, HSF1 activator) | HSP90 inh confirm 86 | luciferase ctr 84
O=C(O)c1cccc(N/N=C/c2ccc(OC(F)(F)F)cc2)c1	HSF1 inh -56.0, HSP90 refold inh 47.2 | HSP90 inh confirm 75.7 | luciferase ctr 75.6
Brc1ccccc1OCCCN1CCCCCC1	none
CC(C)(C)NC(=O)C(c1ccc(F)cc1)N(CCc1ccccc1)C(=O)c1ccn[nH]1 (stereo not given)	none
CCOC(=O)c1c(S(=O)(=O)N2CCCC(C(=O)Nc3cccc(C)n3)C2)c(C)n(C)c1C (stereo not given)	HSP90 refold inh 21 | HSP90 inh confirm inactive | luciferase ctr inactive
CCC(C)c1ccc(NC(=O)c2ccco2)cc1 (stereo not given)	HSP90 refold inh 41, TWEAK Fn14 block 66 | HSP90 inh confirm 69 | luciferase ctr 63
Cc1ccc(Nc2nc(-c3sc(NC(=O)c4ccc([N+](=O)[O-])cc4)nc3C)cs2)cc1	HSP90 refold inh 81 (no result: TWEAK Fn14 block, TROY signal inh, LMP1 NFkB inh) | HSP90 inh confirm 45 | luciferase ctr inactive
CC1(C)C2CCC(C2)C1(C)NC(=O)CN1CCOCC1 (stereo not given)	HSP90 refold inh 27.6 (no result: HSF1 inh, HSF1 activator) | HSP90 inh confirm inactive | luciferase ctr inactive
COc1ccc(C(=O)Nn2c(SCC(=O)NCC3CCCO3)nc3ccccc3c2=O)cc1 (stereo not given)	HSF1 inh -66, HSP90 refold inh 63, TWEAK Fn14 block 95, TROY signal inh 78 | HSP90 inh confirm 78 | luciferase ctr 72
COCCN(C(=O)c1ccc(C)c(S(=O)(=O)N2CCOCC2)c1)c1c(N)n(CC(C)C)c(=O)[nH]c1=O	none (no result: HSF1 inh, HSF1 activator, HSP90 refold inh)
Cc1c(C(=O)Oc2ccc(-c3cnc4ccccc4n3)cc2)cccc1[N+](=O)[O-]	none
Oc1c(C=Nc2ccc(Cl)cn2)sc2ccccc12	HSP90 refold inh 24.4 | HSP90 inh confirm 42.2 | luciferase ctr 18.1
Cc1[nH]n(-c2ccccc2)c(=O)c1C(c1cccc([N+](=O)[O-])c1O)c1c(C)[nH]n(-c2ccccc2)c1=O	HSP90 refold inh 23.9 | HSP90 inh confirm inactive | luciferase ctr inactive
Cc1nc(CS(=O)(=O)c2ccc(Cl)cc2)sc1C(=O)O	HSP90 refold inh 32.5 | HSP90 inh confirm 48.7 | luciferase ctr inactive
O=C(O)c1ccc(NS(=O)(=O)c2ccc3c(c2)C(=O)c2ccccc2C3=O)cc1	HSP90 refold inh 27.5 | HSP90 inh confirm inactive | luciferase ctr inactive
